These results are taken from the supplement of paper PMC6609913.

Where a name gives a salt, the structure may show the parent alone. ± gives the standard deviation of the averaged measurements. Whole data set: some 1,300 compounds, median “normalised cell viability” near 1, cut for the lowest 2% near 0.15. This excerpt belongs to a sample that is enriched for the lowest values.

The assay has as its system V-C8 + BRCA2 (BRCA2-proficient hamster cells). Put plainly: normalised cell viability (fraction of plate median); higher = more viable cells (less toxic). Particulars: 5 µM. In short, it runs like this: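 Library drugs, held as 10 mM stocks in DMSO, were diluted to 5 μM in 100 μl medium and added to 96-well plates of V-C8 hamster cells, either lacking BRCA2 or with BRCA2 restored, 24 h after seeding. Plates ran for 3 days (screen 1) or 6 days (screen 2), alongside solvent-only wells. Viability came from a resazurin readout, median-plate normalised, as the mean of triplicate wells.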

For `C1CCC(C(CC2CCCCN2)C2CCCCC2)CC1` (stereo not drawn) [Perhexiline maleate], the normalised cell viability came out at 0.135 ± 0.0029 (treatment time: 3 days) and 0.125 ± 0.015 (treatment time: 6 days).
For `COc1ccc2cc(CCC(C)=O)ccc2c1` [Nabumetone], in that order: 1.05 ± 0.12 and 1.02 ± 0.044.
The matching figures for `CCN(CC)C(=O)C1(c2ccccc2)CC1CN` (stereo not drawn) [Milnacipran hydrochloride]: 0.956 ± 0.095 and 0.937 ± 0.048.
Regarding `c1ccc2c(c1)CCCc1cc(NCCN3CCOCC3)nnc1-2`, the normalised cell viability is, setting by setting: (treatment time: 3 days) 0.803 ± 0.038; (treatment time: 6 days) 0.87 ± 0.091.
The matching figures for `CC(C)c1c(C(=O)Nc2ccccc2)c(-c2ccccc2)c(-c2ccc(F)cc2)n1CC[C@@H](O)C[C@@H](O)CC(=O)O` [Atorvastatin]: 0.701 ± 0.01 and 0.743 ± 0.017.
For `O=C(NCCO[N+](=O)[O-])c1cccnc1` [Nicorandil], in that order: 1.11 ± 0.072 and 1.11 ± 0.13.
The matching figures for `O=C(Nc1cccc2c(=O)cc(-c3nnn[nH]3)oc12)c1ccc(OCCCCc2ccccc2)cc1` [Pranlukast]: 1.06 ± 0.05 and 1.08 ± 0.049.
Turning to `CC[C@H](c1ccc(O)cc1)[C@@H](CC)c1ccc(O)cc1` [Hexestrol], the normalised cell viability by setting is: (treatment time: 3 days) 0.9735 ± 0.0097; (treatment time: 6 days) 0.944 ± 0.19.
The matching figures for `CS(=O)(=O)c1ccc(C2=C(c3ccccc3)C(=O)OC2)cc1` [Rofecoxib]: 1 ± 0.039 and 1.02 ± 0.06.
For `N=C(N)N/N=C/c1c(Cl)cccc1Cl` [Guanabenz acetate], in that order: 1.1 ± 0.022 and 1.01 ± 0.082.
Consider `CCOCCn1c(N2CCCN(C)CC2)nc2ccccc21` [Emedastine], for which the normalised cell viability by setting is: (treatment time: 3 days) 1.07 ± 0.11; (treatment time: 6 days) 1.06 ± 0.032.
For `N#Cc1ccc(C2CCCc3cncn32)cc1` (stereo not drawn) [Fadrozole hydrochloride], in that order: 0.955 ± 0.11 and 0.949 ± 0.078.
The matching figures for `CC(C)NCC(O)c1ccc2ccccc2c1` (stereo not drawn) [Pronethalol hydrochloride]: 0.972 ± 0.037 and 0.995 ± 0.041.
In the case of `CC(=O)[C@H]1CC[C@H]2[C@@H]3CC=C4C[C@@H](O)CC[C@]4(C)[C@H]3CC[C@]12C` [Pregnenolone], the normalised cell viability stood at 1 ± 0.067 (treatment time: 3 days) and 1.07 ± 0.12 (treatment time: 6 days).
For `CCC(=O)OCC(=O)[C@@]1(OC(=O)CC)[C@@H](C)C[C@H]2[C@@H]3CCC4=CC(=O)C=C[C@]4(C)[C@@]3(Cl)[C@@H](O)C[C@@]21C` [Beclomethasone dipropionate], in that order: 1 ± 0.081 and 0.987 ± 0.048.
For `O=C(NCC1CCCCN1)c1cc(OCC(F)(F)F)ccc1OCC(F)(F)F` (stereo not drawn) [Flecainide acetate], in that order: 1.12 ± 0.066 and 1.02 ± 0.12.
For `O=C(O[C@@H]1C[C@@H]2C[C@H]3C[C@H](C1)N2CC3=O)c1c[nH]c2ccccc12` [Dolasetron mesilate], in that order: 1.06 ± 0.19 and 1.02 ± 0.03.
On to `CC(C)C(=O)c1c(C(C)C)nn2ccccc12` [Ibudilast], for which the normalised cell viability (treatment time: 3 days) is 0.987 ± 0.062 and the normalised cell viability (treatment time: 6 days) was 0.981 ± 0.061.
For `C[C@@H]1CCC[C@H](C)N1NC(=O)c1ccc(Cl)c(S(N)(=O)=O)c1` [Clopamide], in that order: 1.22 ± 0.11 and 0.9899 ± 0.0083.
On to `NC(=O)c1cnccn1` [Pyrazinamide], for which the normalised cell viability (treatment time: 3 days) was determined as 1.14 ± 0.039 and the normalised cell viability (treatment time: 6 days) was 1.02 ± 0.043.
The matching figures for `Nc1c2c(nc3ccccc13)CCCC2` [Tacrine hydrochloride]: 0.905 ± 0.038 and 1.09 ± 0.014.
For `Cc1ccc(O)c([C@H](CCN(C(C)C)C(C)C)c2ccccc2)c1` [Tolterodine tartrate], in that order: 1.05 ± 0.062 and 0.965 ± 0.053.
For `CN1C(C(=O)Nc2ccccn2)=C(O)c2ccccc2S1(=O)=O` [Piroxicam], in that order: 1.02 ± 0.032 and 1.05 ± 0.015.
For `OCCN1CCN(CCCN2c3ccccc3Sc3ccc(C(F)(F)F)cc32)CC1` [Fluphenazine dihydrochloride], the normalised cell viability stood at 0.825 ± 0.062 (treatment time: 3 days) and 0.662 ± 0.096 (treatment time: 6 days).
The matching figures for `Nc1ccn([C@@H]2O[C@H](CO)[C@@H](O)C2(F)F)c(=O)n1` [Gemcitabine]: 0.212 ± 0.014 and 0.183 ± 0.0099.
The matching figures for `CCN(CC)C(=O)/C(C#N)=C/c1cc(O)c(O)c([N+](=O)[O-])c1` [Entacapone]: 0.944 ± 0.013 and 1.03 ± 0.03.
The matching figures for `CCC1(c2ccccc2)C(=O)NCNC1=O` [Primidone]: 0.947 ± 0.13 and 0.951 ± 0.1.
As for `CC(=O)OC[C@H]1O[C@@H]([S-])[C@H](OC(C)=O)[C@@H](OC(C)=O)[C@@H]1OC(C)=O.CCP(CC)CC.[Au+]` [Auranofin], the normalised cell viability was 0.126 ± 0.0085 (treatment time: 3 days) and 0.128 ± 0.012 (treatment time: 6 days).
On to `COc1cccc2c1C(=O)c1c(O)c3c(c(O)c1C2=O)C[C@@](O)(C(C)=O)C[C@@H]3O[C@H]1C[C@H](N)[C@H](O)[C@H](C)O1` [Daunorubicin hydrochloride], for which the normalised cell viability turned out to be 0.136 ± 0.0082 (treatment time: 3 days) and 0.128 ± 0.015 (treatment time: 6 days).
Consider `COc1cc2c(cc1OC)C(=O)C(CC1CCN(Cc3ccccc3)CC1)C2` (stereo not drawn) [Donepezil hydrochloride], for which the normalised cell viability runs as follows: (treatment time: 3 days) 1.007 ± 0.0092; (treatment time: 6 days) 1.05 ± 0.074.
For `C[C@@H]1CN(c2c(F)c(N)c3c(=O)c(C(=O)O)cn(C4CC4)c3c2F)C[C@H](C)N1` [Sparfloxacin], in that order: 1.027 ± 0.009 and 1.05 ± 0.056.
For `CCCC1O[C@@H]2C[C@H]3[C@@H]4CCC5=CC(=O)C=C[C@]5(C)[C@H]4[C@@H](O)C[C@]3(C)[C@]2(C(=O)CO)O1` (stereo partly drawn) [Budesonide], in that order: 0.9516 ± 0.0071 and 0.936 ± 0.024.
For `CCOC(=O)OC(C)OC1=C(C(=O)Nc2ccccn2)N(C)S(=O)(=O)c2ccccc21` (stereo not drawn) [Ampiroxicam], in that order: 1 ± 0.034 and 0.994 ± 0.079.
Take `CCN(CC)CCOCCOC(=O)C1(c2ccccc2)CCCC1` [Carbetapentane citrate]: the normalised cell viability is 0.163 ± 0.0089 (treatment time: 3 days) and 0.181 ± 0.0049 (treatment time: 6 days).
